Bioassay records as filed in PubChem.
PP5 inh = inhibitors of human protein phosphatase 5 (PP5); inhibition, % at 6.7 µM; P53041; hit rate 0.18% among 320,000; purified PP5c, OMFP substrate fluorescence;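 active = inhibition above the campaign's mean inhibition across all tested compounds plus 3 SD, cut at about 9.5% in these data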;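 note: 0% = DMSO only and 100% = 100 µM cantharidin control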
ALR inh = inhibitors of human sulfhydryl oxidase ALR; P55789; purified ALR, DTT oxidation, H2O2 HRP-luminol luminescence; hit rate 3.8% among 290,000; inhibition, % (concentration not given with the values);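 active = mean replicate inhibition above about 79%, with every replicate also reaching it, limit read from the data; inconclusive = only one of the two criteria met; inactive = mean below limit and not every replicate reaching it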
Target sequence (P55789 whole entry, looked up): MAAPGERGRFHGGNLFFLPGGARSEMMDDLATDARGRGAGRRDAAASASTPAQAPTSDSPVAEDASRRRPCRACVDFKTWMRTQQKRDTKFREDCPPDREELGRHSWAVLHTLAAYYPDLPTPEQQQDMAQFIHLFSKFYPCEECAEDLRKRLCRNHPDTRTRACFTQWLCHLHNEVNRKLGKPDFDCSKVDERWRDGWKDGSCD
CSC inhib = blocks cancer stem cells; cancer stem cell-like cells viability, luminescence; inhibition, % at 7.5 µM; hit rate 1.1% among 300,000; in the data active = inhibition above about 75%; inconclusive = no clear call, values can overlap the other calls; tested in HMLE shEcad cells
PP1 inh = PP1-alpha (human) inhibition in PP5 counter-screen; P62136; purified PP1alpha, OMFP fluorescence; inhibition, % at 6.7 µM; hit rate 0.9% among 320,000;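 active = inhibition above the mean inhibition of all tested compounds plus 3 SD, computed separately for each screening campaign, cut at about 15% in these data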
Target sequence (P62136 whole entry, looked up): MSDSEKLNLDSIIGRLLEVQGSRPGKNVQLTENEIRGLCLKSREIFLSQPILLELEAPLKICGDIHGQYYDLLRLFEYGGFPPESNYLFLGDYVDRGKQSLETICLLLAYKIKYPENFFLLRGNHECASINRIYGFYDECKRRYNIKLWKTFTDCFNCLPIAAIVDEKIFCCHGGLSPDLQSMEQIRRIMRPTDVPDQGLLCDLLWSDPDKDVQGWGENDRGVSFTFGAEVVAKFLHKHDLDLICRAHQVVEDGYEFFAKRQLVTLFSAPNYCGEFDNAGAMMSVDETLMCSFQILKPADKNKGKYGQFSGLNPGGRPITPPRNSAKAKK
Calb FLC = C. albicans growth modulation with fluconazole. AID 1979. growth inhibition, % (test concentration not listed). C. albicans CaCi-2 (fluconazole-resistant clinical isolate) + fluconazole, Alamar Blue growth, 48 h. hit rate 0.57% among 300,000;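 active = growth inhibition above about 58% in most replicates, limit read from the data, passing the limit was not always enough; inconclusive = exactly half the replicates above a set limit; inactive = most replicates below a set limit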;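 note: all wells also contain fluconazole at 8 µg/ml as a sub-toxic cotreatment; 0% = median of DMSO wells and 100% = median of geldanamycin control wells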
* hit, by the source's call; u = inconclusive; x = no result given; ! = not active in a repeat. Most compounds without a hit are left out; they make up all but 5.4% or so of the library.

SMILES | PP5 inh | ALR inh | CSC inhib | PP1 inh | Calb FLC
O=C(CSc1cccc[n+]1[O-])c1cc2ccccc2o1 | 1 | 94* | 19 | 4 | -11
Cn1nc(C(=O)Nc2nnc(C3CC3)s2)c2ccccc2c1=O | 0 | 0 | -4 | 3 | -7
Cc1cccc(NC(=S)NNC(=O)c2ccc(Br)o2)c1 | -1 | 94* | x | -1 | -8
c1ccc(Nc2ccccc2Nc2ccccn2)nc1 | -1 | 89* | x | -2 | -6
CCO[C@@H]1OC(C(=O)N2CCN(Cc3ccc4c(c3)OCO4)CC2)=C[C@H](c2cn(C(C)=O)c3ccccc23)[C@H]1CCCO | 8 | -6 | -4 | 2 | -14
CC(/C=N/NC(=O)Cn1nnc(N)n1)=C\c1ccc(C(C)C)cc1 | -1 | x | 7 | 9 | 9
COCCNC(=S)N(CCc1c(C)[nH]c2ccccc12)Cc1cccnc1 | -1 | 97* | -7 | -3 | x
O=C(NCc1ccccc1)c1cccnc1 | -1 | -1 | -9 | -2 | -11
Cc1ccc(S(=O)(=O)Nc2nc3ccccc3nc2Nc2cccc(S(=O)(=O)N3CCCC3)c2)cc1 | 1 | x | 114* | 3 | 0
COc1cc(/C=N/NC(=O)CNC(=O)c2ccncc2)ccc1O | -4 | 99* | -27 | -3 | -6
NS(=O)(=O)c1cccc2cccnc12 | -1 | 2 | 7 | 0 | -3
COc1cc(/C=N/N2C(=O)c3ccccc3C2=O)ccc1O | 2 | 46 | 6 | 4 | 26
O=C(NC(=S)Nc1ccc(O)cc1)c1cncc(Br)c1 | 0 | 99* | 2 | 1 | 1
Cc1ccc(NCc2n[nH]c(=S)n2-c2ccccc2)c(C)c1 | -2 | 98* | -15 | -6 | -3
O=C1NN(c2cccc(Br)c2)C(=O)/C1=C\c1ccccc1 | 5 | 89* | 109* | 3 | -11
COc1ccc(-c2cc(C(=O)N3CCN(c4ncccn4)CC3)c3ccccc3n2)cc1 | 4 | -6 | 14 | 2 | x
O=C(/C=C/c1ccc2c(c1)OCO2)Nc1nc(-c2ccccc2)cs1 | 4 | 2 | 99* | -4 | -3
COCCN1Cc2cccc(C(=O)N3CCN(c4ccccc4)CC3)c2C1=O | -2 | 95* | x | 2 | 14
NC(=O)CC(NC(=O)c1ccccc1)c1ccc(N2CCC(Cc3ccccc3)CC2)c([N+](=O)[O-])c1 (stereo not given) | 5 | -3 | -11 | 17* | 7
O=C(Cn1cnc([N+](=O)[O-])n1)N/N=C/c1cccc2ccccc12 | 2 | -24 | 0 | 3 | 0
CCSc1nnc(NC(=O)C2CCCCC2)s1 | 3 | -8 | x | 2 | 29
CCCc1c(C(=O)Nc2ccc(C(F)(F)F)cc2)cnn1-c1ccccc1 | 3 | x | 26 | 1 | -4
CCOC(=O)c1c(NC(=O)CSc2nnc(-c3c[nH]c4ccccc34)n2CC)sc2c1CCCC2 | 3 | 6 | x | -2 | -5
Cc1cc(F)ccc1NS(=O)(=O)c1c(C)nc2scc(C)n2c1=O | 0 | -10 | -12 | -2 | 0
O=C(NCCc1ccccc1)N1c2ccccc2Sc2ccccc21 | 2 | -7 | 25 | 5 | 3
SMILES | PP5 inh | ALR inh | CSC inhib | PP1 inh | Calb FLC
Nn1c(Nc2ccccc2)nc2sc3c(c2c1=O)CCCC3 | 4 | 81* | 36 | -10 | 35
CCN(C(=O)CCN1C(=O)c2ccccc2S1(=O)=O)c1ccccc1 | 0 | -5 | 2 | -7 | 4
COc1ccc(CCn2c3c(c(=O)[nH]c2=O)C(NC(=O)c2cccs2)(C(F)(F)F)C(=O)N3)cc1OC (stereo not given) | 3 | -1 | -12 | 0 | -27
Oc1ccccc1N1CCN(c2ncccn2)CC1 | -2 | 99* | -15 | -4 | 2
CCOc1cc(/C=C2\NC(=S)N(c3c(C)n(C)n(-c4ccccc4)c3=O)C2=O)ccc1O | 3 | 99* | 7 | 1 | 13
COc1ccc(Nc2c(-c3ccc(C)cc3)nc3cnccn23)cc1 | 1 | 99* | 0 | -2 | -2
Cc1ccc(Sc2ccc(S(=O)(=O)Nc3ccc(C(=O)O)cc3)cc2)cc1C | x | 98* | 13 | x | x
O=C(Nc1cccc(-c2csc(Nc3ccc(Cl)cc3)n2)c1)c1cc([N+](=O)[O-])cc(C(F)(F)F)c1 | 2 | 0 | 108* | -3 | -7
O=C(C1CCN(S(=O)(=O)c2ccc(Cl)cc2)CC1)N1CCN(c2ccccn2)CC1 | 0 | -8 | x | 0 | x
CC(C)=CC(=O)Nc1ccccc1C(N)=O | 4 | -2 | -4 | -3 | -7
O=C(c1ccc(CS(=O)Cc2ccccc2Cl)o1)N1CCN(C2CCCCC2)CC1 (stereo not given) | 1 | 98* | -13 | 0 | -1
CCOC(=O)NC(=O)COC(=O)CCCSc1nc2ccccc2s1 | -1 | 93* | -7 | -1 | u
CN(C)c1ccc(C(O)P(=O)(OCc2ccccc2)c2ccc(N(C)C)cc2)cc1 (stereo not given) | 2 | 16 | 5 | -2 | 2
O=C(O)c1ccc(NC2=C(N3CCOCC3)C(=O)c3ccccc3C2=O)cc1 | 8 | -60 | -12 | -1 | 17
Oc1ccc(Cl)cc1Cc1cc(Cl)ccc1O | 5 | 70 | 114* | 3 | x
CC(=O)Nc1ccc(Nc2nc3ccccc3nc2NS(=O)(=O)c2ccccc2)cc1 | -1 | 98* | -3 | -1 | 16
O=c1[nH]c(SCc2cccc(F)c2)nc2c1CCCC2 | 1 | x | 20 | 1 | 15
COc1ccc(-c2nnc(SCC(=O)Nc3nncs3)o2)cc1 | 2 | 6 | -13 | 5 | 2
COc1ccc2sc(-c3ccc(SC)cc3)c(-c3ccc(O)cc3)c2c1 | x | -2 | 107* | x | x
Nc1c(C(=O)O)ccc2c1C(=O)c1ccccc1C2=O | 1 | -3 | -3 | 1 | 16
CCCc1nc(SCC(=O)N2CCCc3ccccc32)c2c(=O)n(C)c(=O)n(C)c2n1 | 1 | u | 7 | -1 | -5
Cc1ccc(CC(=O)N2CC(C)OC(C)C2)cc1 (stereo not given) | 0 | -4 | -17 | -3 | 0
O=C(Oc1coc(CSc2ncccn2)cc1=O)c1cccs1 | 0 | 25 | -25 | -6 | -3
COCCCNC(=S)N/N=C/c1ccc(O)cc1 | 3 | 99* | 2 | -8 | -3
CCCOc1ccc(C(=O)NNC(=S)NC(C)=O)cc1 | -1 | 31 | 10 | 1 | 102*
CCN(c1ccc(OC)cc1)S(=O)(=O)c1nnc(NC(=O)COc2ccc(C)cc2)s1 | 3 | -8 | 15 | 6 | -10
